From PubChem
Pf growth 48h: inhibits P. falciparum growth in the first generation, 48 h; P. falciparum luciferase growth in erythrocytes, 48 h; Potency, µM (doses to about 28.7 µM), for inactives: at the top dose activity change, negative = inhibition, usual class: inhibitors; 310,000 tested, 5.9% active; AID 504832; note: potency is the fitted concentration of half-maximal effect; % is set by controls: 0 for no effect and ±100 for the full control effect
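Luciferase-expressing P. falciparum in infected erythrocytes (2% hematocrit, 0.1% parasitemia final) in RPMI 1640/0.5% Albumax were exposed to compound for 48 hours at 37 C, 5% CO2; growth read as luminescence.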
Pf growth 96h: inhibits malaria parasite growth, 96 h; Potency, µM (series often up to 28.7 µM), for inactives: at the highest dose activity change, negative = inhibition, most hits filed as inhibitors; P. falciparum luciferase reporter growth, 96 h; 320,000 tested, 6.9% active; AID 504834; note: potency is the fitted concentration of half-maximal effect; % is set by controls: 0 for no effect and ±100 for the full control effect
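Luminescence readout: decreased luciferase signal marks inhibited growth of reporter-expressing P. falciparum in infected red cells (2% hematocrit, 0.05% parasitemia final), exposed to compound two generations (96 h, 37 C, 5% CO2).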
LmPK inh: inhibitors of Leishmania mexicana pyruvate kinase | Q27686 | purified LmPK, Kinase-Glo ATP luminescence, 1 h | Potency, µM (titrated, usually from 57.5 µM), without a hit: at the top dose activity change, negative = inhibition, most hits filed as inhibitors | 290,000 tested, 0.37% active | AID 1721; note: potency is the fitted concentration of half-maximal effect; % is set by controls: 0 for no effect and ±100 for the full control effect
Target sequence (Q27686 whole entry, looked up): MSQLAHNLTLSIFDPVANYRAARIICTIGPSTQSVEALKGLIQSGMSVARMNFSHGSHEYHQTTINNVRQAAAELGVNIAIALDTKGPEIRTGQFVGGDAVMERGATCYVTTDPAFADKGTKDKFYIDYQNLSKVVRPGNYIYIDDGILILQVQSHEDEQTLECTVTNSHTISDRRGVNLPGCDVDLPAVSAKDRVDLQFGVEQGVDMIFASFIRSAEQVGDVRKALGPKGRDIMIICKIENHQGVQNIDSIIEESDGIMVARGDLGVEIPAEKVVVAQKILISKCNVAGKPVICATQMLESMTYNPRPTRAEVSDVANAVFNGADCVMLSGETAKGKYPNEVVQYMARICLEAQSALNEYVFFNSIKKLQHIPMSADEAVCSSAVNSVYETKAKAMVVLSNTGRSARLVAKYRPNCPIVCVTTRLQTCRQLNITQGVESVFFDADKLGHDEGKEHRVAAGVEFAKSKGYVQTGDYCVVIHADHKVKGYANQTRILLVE
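In 50 mM imidazole pH 7.2 with 7 mM MgCl2, LmPK (0.1 nM) turned over PEP (0.5 mM) and ADP (0.1 mM) for 1 h at room temperature. Luciferase read-out of ATP.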
Shiga toxin inh: blocks Shiga toxin action in Vero cells; Vero cells, Shiga toxin protein synthesis inhibition reporter; inhibition, % at 38.7 µM; 290,000 tested, 9.2% active; in the data active = inhibition mostly above about 28%, no sharp cut-off; inactive = mostly below about 43%; note: 0% is about no effect
CHX counter: affects cycloheximide protein synthesis inhibition readout, counter-screen | 300,000 tested, 12% active | max response, % | AID 2314 | cell reporter, cycloheximide protein synthesis inhibition counterscreen; in the data active = max response mostly above about 13%, no sharp cut-off; inactive = mostly below about 14%; note: read at 38.3 µM for the half of the compounds with a filed dose; 0% is about no effect
The depositor's hits bear a star; i = inactive; ? = inconclusive; . = no result shown; + = active, no number; [ ] = remark or other dose. Hits are enriched below; roughly 22% of the tested compounds scored in any of these assays. Unless noted, calls come from the whole dose curve; as a rule, active = well fitted inhibition curve with a large enough effect; inconclusive = small, poorly fitted or top-dose-only effect, or another doubt; inactive = no such curve, though single readings can be large or run the other way.

SMILES	Pf growth 48h	Pf growth 96h	LmPK inh	Shiga toxin inh	CHX counter
O=C(Nc1nnc(SCc2ccc(F)cc2)s1)c1ccc2ncsc2c1	174.0%	142.1%	4.0%	+	65.2*
O=C(CCCOc1ccc(Cl)cc1)NCCc1ccccc1	12.4%	-23.2%	6.9%	-6.4	-2.9
COc1ccc(C2/C=C\CN(C(=O)c3ccccc3)C(C)C(=O)N2Cc2ccc(F)cc2)cc1 (configuration not stated)	.	.	.	-13.8	-0.3
COc1ccc(CCNC(=O)CSc2nn3c(=O)c(C)nnc3s2)cc1OC	5.22µM*	0.208µM*	-0.2%	-8.6	-1.8
CCc1nc(N)nc(N)c1-c1ccc(Cl)cc1	0.0828µM*	4.26µM*	-4.2%	-10.2	-3.7
COc1ccc(C(=O)Nc2ccc(Cl)cc2C(=O)NCc2ccco2)cc1OC	10.4µM*	21.9%	-1.1%	54.6*	42.5*
Cc1cccc(CSc2ccc(-c3ccco3)nn2)c1	104.0%	-13.9%	-7.1%	19.5	16.6*
COc1cc(OC)c(OC)cc1CN(C)C(c1ccccc1)c1nnnn1-c1ccccc1C (configuration not stated)	?	10.4µM*	2.5%	19.8	-2.0
COc1cc2c(c(OC)c1OC)-c1ccc(OC)c(=O)cc1[C@@H](NC=O)CC2	.	.	.	-11.8	-9.6
Cc1nc(N2CCN(c3ccccn3)CC2)c2c(C)c(C(=O)Nc3ccccc3F)sc2n1	6.57µM*	?	9.4%[11.5 µM]	-3.7	5.5
CCOc1ccccc1NC(=O)NC(=O)N(C)S(=O)(=O)c1ccc(C)cc1	12.9%	20.2%	-1.4%[11.5 µM]	-26.7	-1.4
Cc1cc(OC(F)F)ccc1NC(=S)NC1CCCC1	?	13.1µM*	1.7%	-6.0	-2.2
Cc1ccc(-n2nc3c(c2NC(=O)C(C)C)CS(=O)(=O)C3)c(C)c1	0.0147µM*	?	4.6%	-7.2	7.6
Cc1nn(C)c(C)c1CN(C)C(=O)c1cnn2c1NC(c1ccccc1)CC2C(F)(F)F (configuration not stated)	.	i	18.1%	-8.0	-2.3
O=C(NCc1ccco1)c1cc(-c2ccccc2)on1	121.3%	.	-5.2%	104.5*	48.1*
Cc1cccc(NC(=O)CSCC(=O)N(C)Cc2c(F)cccc2Cl)c1	?	13.1µM*	.	.	.
Cc1cc2oc(=O)cc(-c3ccccc3)c2c(C)c1-c1cccc(N)c1	.	.	.	i	5.0
COc1ccc(N2CCN(C(=O)c3cc4c(s3)-c3ccccc3S(=O)(=O)C4)CC2)cc1	-17.2%	?	-25.5%	36.2	6.1
CCn1ccc(C(=O)Nc2ccc(Cl)cn2)n1	.	-18.1%	-4.1%	80.5	39.1*
COc1ccccc1/C=C/C(C)=O	5.8%	-18.4%	-1.9%	1.5	-1.0
COc1cc(Nc2c3ccccc3nc3ccccc23)cc(OC)c1OC	7.38µM*	?	2.4%	-3.1	-0.6
O=C(O)C1=C[C@H](c2ccc(C(F)(F)F)cc2)C[C@H](OCc2ccc(CO)cc2)O1	2.7%	0.0%	4.2%	-8.6	-2.3
N#CC(C#N)=C(C#N)c1ccc(Nc2ccccc2)cc1	13.4%	11.7µM*	-27.3%	.	-1.1
Cc1ccc(CNC(=O)c2ccc(CS(=O)(=O)c3ccccc3)o2)cc1	7.6%	4.65µM*	-1.5%	-8.7	-2.5
C=CCOc1ccc(/C(O)=C2/C(=O)C(=O)N(CCCn3ccnc3)C2c2cccs2)cc1 (configuration not stated)	49.7%	?	7.3%	137.3*	48.8*
SMILES	Pf growth 48h	Pf growth 96h	LmPK inh	Shiga toxin inh	CHX counter
COc1ccc(Nc2c3c(nc4ccccc24)CCCC3)cc1OC	-17.7%	0.8%	-4.2%	-2.9	-7.3
CCC1=C(OC(=O)N(CC)CC)N2C(=O)OC(=NCC(=O)OC)[C@]2(Cc2ccccc2)[C@H]2C1=CC[C@H]1C(=O)N(C)C(=O)[C@H]12	?	?	8.0%	-9.2	0.8
Cc1cccc2cc3c(nc12)-c1ccccc1C3=O	-15.9%[0.00184 µM]	0.0%	2.2%	42.6*	17.3*
O=C(CSc1nnc(-c2ccccc2F)o1)N1CCNC1=O	190.3%	87.5%	.	.	.
Cc1cc(N)n(-c2ccc(C)c(C)c2)n1	52.1%	-31.1%	-2.0%	62.4*	27.0*
Cc1c(C(c2ccc(Br)cc2)c2c(C)n(C)n(-c3ccccc3)c2=O)c(=O)n(-c2ccccc2)n1C	0.0%	20.0%	12.1%	.	-0.6
CCc1cccc(C)c1NC(=O)C1CN(S(=O)(=O)c2ccccc2)CCN1S(=O)(=O)c1ccccc1 (configuration not stated)	0.0%	34.8%	3.4%	-9.1	-2.4
Cc1nnc(SCC(=O)Nc2nnc(SCc3cccc(Br)c3)s2)s1	8.3%	7.38µM*	-0.6%	-2.0	-2.3
Cc1ncc([N+](=O)[O-])n1S(=O)(=O)c1cc(Br)ccc1Br	-0.9%	10.2%	1.3%	.	-1.7
CSc1cccc(NC(=O)/C=C/c2ccccc2)c1	118.6%	10.4µM*	2.7%	71.4*	35.6*
Cc1nc2ccccn2c1C(=O)CSc1cccc(Cl)c1	?	?	17.0%	38.0	12.3
Oc1ccc(Br)cc1CNc1ccccn1	?	6.57µM*	6.0%	38.2	13.5*
Nc1nc(CSc2ccccc2)nc(N2CCCCC2)n1	36.7%	0.0%	-1.0%	138.3*	50.9*
COc1ccc(Nc2nnc(SCC3CCCO3)s2)cc1 (configuration not stated)	0.0%	?	0.0%	53.9	24.4*
COc1cccc(C2CC(c3ccccc3OC)n3ncnc3N2)c1 (configuration not stated)	.	21.5%	0.5%	13.1	-0.6
COc1ccc(-c2cc(C(=O)N3CCN(C(c4ccccc4)c4ccccc4)CC3)no2)cc1OC	7.38µM*	-7.0%	2.5%	25.1	2.2
COc1ccc(/C=C/C(=O)N2CCC(c3ccccc3)C2)cc1 (configuration not stated)	28.2%	0.0%	1.9%	12.0	12.3
CCN(CC(=O)N1CCN(C)CC1)S(=O)(=O)c1ccc(Cl)cc1	-13.6%	9.28µM*	0.5%	6.0	-0.8
c1ccc(Nc2ccccn2)nc1	3.3%	24.0%	2.3%	-1.5	11.3
Nc1nc(C(F)(F)F)c(Br)c(=O)n1N	-18.3%	18.3%	-2.2%	-2.5	-2.9
CCN1CCN(C(c2ccccc2)c2nnnn2Cc2ccc(OC)cc2)CC1 (configuration not stated)	0.9%	5.22µM*	3.3%	-12.7	-7.9
O=C(c1cccc(S(=O)(=O)N2CCCCC2)c1)N1CCN(S(=O)(=O)c2ccc(F)cc2)CC1	.	9.28µM*	-5.5%	-9.3	-1.5
CCOc1cccc(-c2c(C(=O)N/N=C/c3ccc(C)o3)nnn2-c2nonc2N)c1	-18.2%	?	-0.3%	-5.2	-9.4
Cc1ccc2c(COC(=O)c3cnc(C)cn3)cc(=O)oc2c1	25.5%	17.3%	-1.4%	2.8	-1.0
